Values joined by “and” are separate entries in the source; they are usually repeats but may differ in a detail not shown here. Equal values may be shown once. The campaign covered roughly 5,500 compounds. About 2,000 (36%) were called active. Another 18% or so got no clear call; they are omitted. No stated cut-off is given here; in the data, active means normalized growth mostly below about 0.91 (no sharp cut-off); inconclusive means no clear call, values can overlap the other calls; inactive means mostly above about 0.92. The list shows a part of the results.
Assay: chemical genetic growth profiling, strain panel (AID 1159580);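 further: tested at 20 µM; growth read once vehicle control cultures reached saturation at 30 °C; 1 = growth at the plate median or of vehicle wells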
Settings: S. cerevisiae deletion strains, growth OD

Measured: normalized growth

NC[C@H]1O[C@H](O[C@H]2[C@H](O)[C@@H](O[C@H]3O[C@H](CO)[C@@H](O)[C@H](N)[C@H]3O)[C@H](N)C[C@@H]2N)[C@H](N)[C@@H](O)[C@@H]1O
inactive: locus YAL021C, strain ccr4, stronger effect = lower value 0.999 | locus YAL026C, strain drs2, stronger effect = lower value 0.992 | locus YAL030W, strain snc1, stronger effect = lower value 0.996 | locus YBL061C, strain skt5, stronger effect = lower value 0.992 | locus YBR009C, strain hhf1, stronger effect = lower value 1.03 | locus YBR021W, strain FUR4, stronger effect = lower value 0.902 | locus YBR023C, strain chs3, stronger effect = lower value 1 | locus YBR171W, strain sec66, stronger effect = lower value 0.989 | locus YBR229C, strain ROT2, stronger effect = lower value 0.995 | locus YBR231C, strain swc5, stronger effect = lower value 0.997 | locus YBR279W, strain paf1, stronger effect = lower value 0.993 | locus YCL011C, strain gbp2, stronger effect = lower value 0.998 | locus YCL016C, strain dcc1, stronger effect = lower value 1.01 | locus YCL029C, strain bik1, stronger effect = lower value 0.977 | locus YCL061C, strain MRC1, stronger effect = lower value 0.993 | locus YCL069W, strain vba3, stronger effect = lower value 0.989 | locus YCR088W, strain abp1, stronger effect = lower value 0.992 | locus YDL005C, strain med2, stronger effect = lower value 0.992 | locus YDL035C, strain GPR1, stronger effect = lower value 0.99 | locus YDL040C, strain nat1, stronger effect = lower value 0.997 | locus YDL074C, strain BRE1, stronger effect = lower value 0.955 | locus YDL101C, strain DUN1, stronger effect = lower value 0.991 | locus YDL185W, strain tfp1, stronger effect = lower value 0.95 | locus YDL192W, strain arf1, stronger effect = lower value 1 | locus YDR001C, strain nth1, stronger effect = lower value 0.989 | locus YDR069C, strain doa4, stronger effect = lower value 0.99 | locus YDR101C, strain arx1, stronger effect = lower value 0.943 | locus YDR137W, strain rgp1, stronger effect = lower value 1.01 | locus YDR150W, strain NUM1, stronger effect = lower value 0.98 | locus YDR159W, strain sac3, stronger effect = lower value 0.983 | locus YDR162C, strain NBP2, stronger effect = lower value 1.01 | locus YDR195W, strain ref2 0.937 | locus YDR297W, strain sur2, stronger effect = lower value 0.986 | locus YDR318W, strain mcm21, stronger effect = lower value 1 | locus YDR334W, strain swr1, stronger effect = lower value 0.985 | locus YDR335W, strain msn5, stronger effect = lower value 0.994 | locus YDR388W, stronger effect = lower value 0.98 | locus YDR392W, strain spt3, stronger effect = lower value 1.04 | locus YDR502C, strain sam2, stronger effect = lower value 1.01 | locus YEL003W, strain gim4, stronger effect = lower value 0.991 | locus YEL037C, strain rad23, stronger effect = lower value 1 | locus YEL061C, strain CIN8 (second series), stronger effect = lower value 0.982 | locus YEL061C, strain CIN8, stronger effect = lower value 0.996 | locus YER015W, strain faa2, stronger effect = lower value 1 | locus YER016W, strain bim1, stronger effect = lower value 0.988 | locus YER110C, stronger effect = lower value 0.957 | locus YER111C, strain swi4, stronger effect = lower value 0.998 | locus YER155C, strain BEM2 (second series), stronger effect = lower value 0.993 | locus YER155C, strain BEM2, stronger effect = lower value 0.994 | locus YER167W, strain BCK2, stronger effect = lower value 1 | locus YFR010W, strain ubp6, stronger effect = lower value 0.987 | locus YGL078C, strain dbp3, stronger effect = lower value 0.99 | locus YGL086W, strain mad1, stronger effect = lower value 0.952 | locus YGL167C, strain pmr1, stronger effect = lower value 1 | locus YGL173C, strain kem1, stronger effect = lower value 0.99 | locus YGL227W, strain vid30, stronger effect = lower value 0.984 | locus YGL240W, strain doc1, stronger effect = lower value 0.985 | locus YGL248W, strain PDE1, stronger effect = lower value 1.02 | locus YGL253W, strain hxk2, stronger effect = lower value 0.993 | locus YGR078C, strain PAC10, stronger effect = lower value 1.01 | locus YGR135W, strain pre9, stronger effect = lower value 1.01 | locus YGR252W, strain gcn5, stronger effect = lower value 1.18 | locus YHR013C, strain ard1, stronger effect = lower value 1 | locus YHR027C, strain rpn1, stronger effect = lower value 0.989 | locus YHR030C, strain SLT2, stronger effect = lower value 0.978 and 1.08 | locus YHR079C, strain IRE1 (second series), stronger effect = lower value 0.974 | locus YHR079C, strain IRE1, stronger effect = lower value 1.07 | locus YHR094C, strain hxt1, stronger effect = lower value 0.992 | locus YHR129C, strain ARP1, stronger effect = lower value 0.997 | locus YHR142W, strain chs7, stronger effect = lower value 0.991 | locus YHR200W, strain rpn10, stronger effect = lower value 0.98 | locus YIL066C, strain RNR3, stronger effect = lower value 0.99 | locus YIL073C, strain SPO22, stronger effect = lower value 0.915 | locus YIL125W, strain kgd1, stronger effect = lower value 0.974 | locus YIR030C, strain dcg1, stronger effect = lower value 1 | locus YJL092W, strain hpr5, stronger effect = lower value 0.986 | locus YJL095W, strain BCK1 (second series), stronger effect = lower value 0.994 | locus YJL095W, strain BCK1, stronger effect = lower value 1.04 and 1.07 | locus YJL115W, strain asf1, stronger effect = lower value 0.988 | locus YJL129C, strain trk1, stronger effect = lower value 0.988 | locus YJL134W, strain LCB3, stronger effect = lower value 0.976 | locus YJL154C, strain vps35, stronger effect = lower value 0.994 | locus YJL164C, strain tpk1, stronger effect = lower value 1 | locus YJL166W, strain qcr8, stronger effect = lower value 0.996 | locus YJL168C, strain set2, stronger effect = lower value 0.984 | locus YJL187C, strain SWE1 (second series), stronger effect = lower value 1.01 | locus YJR043C, strain POL32, stronger effect = lower value 1.01 | locus YJR066W, strain TOR1, stronger effect = lower value 1.02 | locus YKL009W, strain mrt4, stronger effect = lower value 0.97 | locus YKL068W, stronger effect = lower value 0.966 | locus YKL085W, strain MDH1 (second series), stronger effect = lower value 0.993 | locus YKL085W, strain MDH1, stronger effect = lower value 0.993 | locus YKL160W, strain elf1, stronger effect = lower value 0.994 | locus YKR001C, strain vps1, stronger effect = lower value 0.986 | locus YKR026C, strain gcn3, stronger effect = lower value 0.984 | locus YKR091W, strain srl3, stronger effect = lower value 0.983 | locus YLL001W, strain dnm1, stronger effect = lower value 0.988 | locus YLL026W, stronger effect = lower value 1 | locus YLL041C, strain sdh2, stronger effect = lower value 1.01 | locus YLR027C, strain aat2, stronger effect = lower value 0.999 | locus YLR039C, strain RIC1, stronger effect = lower value 1.01 | locus YLR058C, strain SHM2, stronger effect = lower value 0.999 | locus YLR102C, strain apc9, stronger effect = lower value 0.973 | locus YLR113W, strain HOG1, stronger effect = lower value 1.04 | locus YLR221C, strain rsa3, stronger effect = lower value 0.997 | locus YLR258W, strain gsy2, stronger effect = lower value 0.995 | locus YLR262C, strain YPT6 (second series), stronger effect = lower value 1.02 | locus YLR262C, strain YPT6, stronger effect = lower value 0.984 | locus YLR268W, strain sec22, stronger effect = lower value 0.959 | locus YLR320W, strain mms22, stronger effect = lower value 1 | locus YLR330W, strain CHS5, stronger effect = lower value 0.984 | locus YLR342W, strain FKS1 (second series), stronger effect = lower value 0.999 | locus YLR342W, strain FKS1, stronger effect = lower value 0.988 | locus YLR357W, strain rsc2, stronger effect = lower value 0.992 | locus YLR370C, strain arc18, stronger effect = lower value 1.02 | locus YLR371W, strain rom2, stronger effect = lower value 0.996 | locus YLR384C, strain iki3, stronger effect = lower value 1.01 | locus YLR418C, strain cdc73, stronger effect = lower value 1.06 | locus YML016C, strain PPZ1, stronger effect = lower value 0.992 | locus YML032C, strain rad52, stronger effect = lower value 1.04 | locus YML120C, strain ndi1, stronger effect = lower value 0.994 | locus YML124C, strain tub3, stronger effect = lower value 0.991 | locus YMR058W, strain fet3, stronger effect = lower value 0.997 | locus YMR078C, strain ctf18, stronger effect = lower value 1.01 | locus YMR125W, strain sto1, stronger effect = lower value 1.01 | locus YMR129W, stronger effect = lower value 0.99 | locus YMR205C, strain PFK2, stronger effect = lower value 1 | locus YMR223W, strain ubp8, stronger effect = lower value 1.02 | locus YMR231W, strain pep5, stronger effect = lower value 0.997 | locus YMR263W, strain SAP30, stronger effect = lower value 0.992 | locus YMR307W, strain GAS1, stronger effect = lower value 1.16 | locus YNL067W, strain RPL9B, stronger effect = lower value 1.01 | locus YNL071W, strain lat1, stronger effect = lower value 0.998 | locus YNL183C, strain NPR1, stronger effect = lower value 1.02 | locus YNL209W, strain ssb2, stronger effect = lower value 0.992 | locus YNL233W, strain BNI4, stronger effect = lower value 1.01 | locus YNL248C, strain rpa49, stronger effect = lower value 1 | locus YNL250W, strain rad50, stronger effect = lower value 0.96 | locus YNL271C, strain bni1, stronger effect = lower value 0.997 | locus YNL298W, strain CLA4, stronger effect = lower value 0.984 | locus YNL307C, strain MCK1, stronger effect = lower value 0.981 | locus YNL322C, strain KRE1 (second series), stronger effect = lower value 1 | locus YNR049C, strain mso1, stronger effect = lower value 1.02 | locus YNR052C, strain pop2, stronger effect = lower value 1 | locus YOL012C, strain htz1 1.19 | locus YOL147C, strain pex11, stronger effect = lower value 0.989 | locus YOR001W, strain rrp6, stronger effect = lower value 1.01 | locus YOR061W, strain CKA2, stronger effect = lower value 1 | locus YOR069W, strain VPS5, stronger effect = lower value 0.986 | locus YOR070C, strain gyp1, stronger effect = lower value 1.01 | locus YOR080W, strain dia2, stronger effect = lower value 1 | locus YOR083W, strain WHI5, stronger effect = lower value 1.01 | locus YOR106W, strain vam3, stronger effect = lower value 1.02 | locus YOR136W, strain idh2, stronger effect = lower value 0.972 | locus YOR184W, strain ser1, stronger effect = lower value 0.972 | locus YOR231W, strain MKK1, stronger effect = lower value 1.04 | locus YOR265W, strain rbl2, stronger effect = lower value 1 | locus YOR270C, strain vph1, stronger effect = lower value 0.968 | locus YOR290C, strain snf2, stronger effect = lower value 1 | locus YOR316C, strain cot1, stronger effect = lower value 0.978 | locus YPL051W, strain arl3, stronger effect = lower value 1 | locus YPL055C, strain LGE1, stronger effect = lower value 1.01 | locus YPL078C, strain atp4, stronger effect = lower value 1.02 | locus YPL106C, strain sse1, stronger effect = lower value 1.01 | locus YPL240C, strain hsp82, stronger effect = lower value 0.988 | locus YPL256C, strain CLN2, stronger effect = lower value 1.08 | locus YPR119W, strain clb2, stronger effect = lower value 0.993 | locus YPR141C, strain kar3, stronger effect = lower value 0.982 | locus YPR163C, strain tif3, stronger effect = lower value 0.998 | locus YPR167C, strain met16, stronger effect = lower value 0.991 | strain wtn01, stronger effect = lower value 0.948
